Source: PubChem (National Center for Advancing Translational Sciences (NCATS))
Hits are enriched below; roughly 10% of the tested compounds scored in any of these assays.
hNpr1 antagonist – Natriuretic polypeptide receptor (hNpr1) antagonism - Primary qHTS. Atrial natriuretic peptide receptor 1 (Homo sapiens), P16066. HEK293 hNpr1 GloSensor cGMP, ANP-stimulated luminescence. Potency, µM (top dose mostly 46.3 µM), inactives show at the highest dose activity change, negative = inhibition, actives largely listed as inhibitors. actives 1.6% (n = 76,000). AID 1347048, 2019; calls by dose curve; further: nearly all actives have a fitted effect of over 60% in size
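HEK293 cells stably expressing human Npr1 and cGMP GloSensor pGS-40F, loaded 2 h with 2% GloSensor reagent, given compound 30 min at room temperature. Luminescence read before and 20 min after 0.1 nM hNppA.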
HEK cytotox – Cytotoxic Profiling in HEK 293 Cell Line of Diverse Libraries Using Quantitative High-Throughput Screening; HEK 293 viability, ATP luminescence (CellTiter-Glo), 48-72 h; Potency, µM (highest dose often 115 µM), for the others: at the highest dose activity change, negative = cytotoxicity, usual class: inhibitors; actives 6.6% (n = 94,000); AID 1345083, 2018; further: nearly all actives have a fitted effect of over 60% in size
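HEK 293 seeded at 250 cells/well receive compound via pintool. After 48 or 72 hr at 37 degree Celsius, 5% CO2 and 95% humidity, CellTiter-Glo is dispensed and luminescence read following 10 min at room temperature.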
Luciferase inh – Firefly luciferase inhibition profiling of diverse chemical library using quantitative high-throughput screening; Luciferin 4-monooxygenase (Photinus pyralis), P08659; purified P. pyralis luciferase, luminescence, biochemical; Potency, µM (top dose mostly 115 µM), hits mostly inhibitors; actives 2.5% (n = 76,000); AID 1347043, 2019; further: nearly all actives have a fitted effect of over 65% in size
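Biochemical qHTS: compound (6-point titration) added to 10uM D-luciferin plus 10uM ATP in Tris acetate pH 7.5 buffer with Mg, Tween-20 and BSA, then purified enzyme at 10nM; light output imaged.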
NIH3T3 tox – Cytotoxic Profiling in NIH 3T3 Cell Line of Diverse Libraries Using Quantitative High-Throughput Screening; NIH 3T3 viability, CellTiter-Glo ATP luminescence, 48-72 h; Potency, µM (highest dose often 96.7 µM), for the others: at the highest dose activity change, negative = cytotoxicity, usual class: inhibitors; actives 4.3% (n = 94,000); AID 1345082, 2018; further: nearly all actives have a fitted effect of over 55% in size
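Luminescent ATP readout (CellTiter-Glo, 10 min RT) after 48 or 72 hr compound exposure of NIH 3T3 cells seeded at 400 cells/well in 1536-well format; quantitative HTS.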
GPT2 inhibitor – Primary qHTS assay for inhibitors of Glutamate pyruvate transaminase 2 (GPT2) | Potency, µM (top dose mostly 57.7 µM), for inactives: at the top dose activity change, negative = inhibition, usual class: inhibitors | actives 0.25% (n = 100,000) | Recombinant GPT2, coupled pyruvate oxidase/HRP Amplex Red fluorescence | AID 1671188, 2021; further: nearly all actives have a fitted effect of over 60% in size
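Fluorescence of coupled pyruvate oxidase/HRP/Amplex Red system (50uM Amplex, 30 min, dark) reports pyruvate formed by GPT2. Enzyme reaction: 10ng/uL GPT2, 2mM L-alanine, 250uM a-KG, 30 min room temperature, pH 7.5; 50uM AOA control.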
* marks the source's active call; other numbers are inactive results; i = inactive; ? = inconclusive; . = no result shown; [ ] = remark or other dose. Unless noted, the call rests on the fitted dose curve; in most records, active means well fitted curve in the direction sought with a large enough effect; inconclusive means small, poorly fitted or top-dose-only effect, or another doubt; inactive means no such curve, though single readings can be large; an effect the other way counts as inactive or inconclusive. On the % scale 0 is the no-effect control and ±100 the full control effect; potency means the concentration at half of the fitted maximal effect.

SMILES	hNpr1 antagonist	HEK cytotox	Luciferase inh	NIH3T3 tox	GPT2 inhibitor
COc1ccc(C(=O)N2CCC(c3n[nH]c(=O)n3-c3ccccc3)CC2)cc1	-1.8%	2.6%	i	-14.9%	i
COc1ccc(-c2n[nH]c3c2CC(=O)N(CCOc2ccccc2)C3)cc1F	-18.3%[70.6 µM]	100µM*	i	?	i
Cc1nn(-c2ccc(F)cc2)c(Oc2ccccc2F)c1CCC(=O)NCc1ccco1	-18.8%	?	i	35.5µM*	2.2%
O=C(NCc1ccccc1)N1CCC2(CC1)SCC(=O)N2c1ccc(Cl)cc1	-2.0%	-22.1%	i	?	2.6%
COc1cc(F)ccc1-c1nc(N2CCOCC2)cc2c1CN(CC(F)(F)F)C2=O	2.0%[70.6 µM]	-17.9%[172 µM]	i	?	-11.6%[88.5 µM]
Cc1cc(C)cc(C(=O)N2CCN(c3cc(-c4ccc(Cl)cc4)[nH]n3)CC2)c1	?	39.8µM*	i	39.8µM*	i
COc1cccc(-c2cc(-c3c(C)noc3C)c3cncn3c2)c1OC	0.2%[70.6 µM]	79.4µM*	i	?	i
Clc1ccc(CCNc2ncncn2)c(Cl)c1	?	39.8µM*	i	?	2.5%
Cc1ccc(-c2ccccc2CN2CCC(C(=O)NCC3CC3)CC2)cc1Cl	.	35.5µM*	.	?	.
Cc1ccc(Nc2ccnc(N3CCCC3C(=O)NC(C)C)n2)cc1 (stereo not given)	.	?	.	?	-0.6%[88.5 µM]
COCCOc1cc(C)c2c(c1C)C[C@H](C(C)C(=O)NCc1cccs1)CC2 (stereo not given in full)	-12.6%[70.6 µM]	50.1µM*	i	?	i
CCS(=O)(=O)c1cccc(-c2cc(C(=O)NC3CCN(C)CC3)c(C)c3[nH]c4ncc(C)cc4c23)c1	.	.	.	.	-2.5%[27.3 µM]
O=C(c1ccc(CNc2nccc(-c3cccnc3)n2)cc1)N1CCCCC1	-10.0%	39.8µM*	i	50.1µM*	i
Cc1nn(-c2ccccc2)c2c1C(C1CC1)N(C1CN(C(=O)Cc3cccc(Cl)c3)C1)C2=O (stereo not given)	.	25.1µM*	.	?	.
Cc1cccc(CN2CCNc3cnc(Oc4ccccc4)cc3C2)c1	-14.2%[70.6 µM]	89.1µM*	i	-27.6%[138 µM]	-8.5%[88.5 µM]
COc1ccccc1-c1ccc2ncc(Nc3ccnc(N4CCOCC4)c3)n2n1	-23.9%[70.6 µM]	?	i	?	i
c1ccc(Nc2cc3c(cn2)CN(Cc2ccccn2)CCN3)cc1	-9.7%[70.6 µM]	?	i	?	-1.3%[88.5 µM]
CN1CCN(c2ccc(-c3cc4c(ccn4C)c(C(=O)NCC4CCOCC4)n3)cc2)CC1	1.8%	?	35.5µM*	20µM*	i
COC1CN(c2cccc(F)c2)C12CCN(C(=O)C1CCCCC1)CC2 (stereo not given)	-1.5%	28.2µM*	i	-22.0%	2.0%
Cc1ccc(-n2c(C3CCN(C(=O)c4ccco4)CC3)n[nH]c2=O)cc1	2.2%	6.0%	i	22.4µM*	3.9%
COc1ccc(Cl)cc1-c1ccc2c(c1)C(=O)N1CCN(C(=O)c3ccccc3)C[C@@H]1C(=O)N2	1.6%	28.2µM*	i	?	?
COc1cc(F)ccc1-c1cc(C(=O)NCc2c(C)cc(C)[nH]c2=O)c2c(c1)N(C(C)C)CCO2	0.4%	44.7µM*	i	39.8µM*	?
COC1CN(c2cccc(F)c2)C12CCN(C(=O)c1ccncc1)CC2 (stereo not given)	-0.1%	-21.6%	i	-8.6%	i
O=C(NCCc1ccccc1F)c1nc2sccn2c1-c1ccc(C(F)(F)F)cc1	.	25.1µM*	.	28.2µM*	?
O[C@@H]1CC(CNCc2ccc(F)cc2)(COc2cnccn2)C[C@@H]1O (stereo not given in full)	0.5%[70.6 µM]	i	i	i	-4.2%[88.5 µM]
SMILES	hNpr1 antagonist	HEK cytotox	Luciferase inh	NIH3T3 tox	GPT2 inhibitor
CNC(=O)c1cc(C2CC2)nc2c1c(C1CCN(C(=O)c3cccnc3)C1)nn2C (stereo not given)	.	-2.4%	.	-19.2%	.
Cc1ccc(C(=O)N2CCC(Oc3ncccc3C(=O)N3CCCCC3)C2)cc1C (stereo not given)	0.3%	?	i	?	i
Cc1cccc(CN2CCCC(O)(CNCc3ncccc3C)C2=O)c1 (stereo not given)	-7.2%	?	i	14.1µM*	-16.6%
NC(=O)C(O[C@@H]1O[C@H](CO[C@@H]2O[C@H](CO)[C@@H](O)[C@H](O)[C@H]2O)[C@@H](O)[C@H](O)[C@H]1O)c1ccccc1 (stereo not given in full)	.	.	.	.	i
O=C1CCN(Cc2ccncc2)CCCC(C(=O)NCCc2c[nH]c3ccccc23)CCN1 (stereo not given)	0.7%	i	i	-5.9%	-3.2%
O=C(N[C@H]1CCN2C(=O)c3cc(-c4ccc(F)cc4F)ccc3NC(=O)[C@H]12)c1cccc(F)c1	-12.4%	?	?	?	2.8%
CCOC(=O)CCCOc1cccn2c(=O)c(-c3cc(C)n(-c4cccc(C)c4)n3)c(C)nc12	-2.3%	-11.6%	i	-1.7%	-11.1%
O=C(NCC(F)(F)F)c1cc(-c2cccc(C(F)(F)F)c2)c2cccn2n1	.	35.5µM*	.	?	i
CN1CCC(OC2CCN(C(=O)c3ccccc3)CC2)CC1	-5.2%	1.9%	i	-4.9%	4.2%
CC(C)OC(=O)N(C)Cc1cccc(N2CCN(C(=O)c3c(Cl)cccc3Cl)CC2)c1F	.	35.5µM*	.	?	.
O=C(NCCc1ccc(Cl)cc1)C1CCCN(Cc2cccc(-c3ccsc3)c2)C1 (stereo not given)	.	22.4µM*	.	14.1µM*	.
COc1ccccc1N1CCN(C(=O)Cn2c(-c3ccc(F)cc3)nc(C)cc2=O)CC1	-2.0%	0.3%	i	?	i
C=CCOc1c(OC)ccc2c1CN(CC1CC1)C(=O)CCN2C[C@@H](O)COCc1ccccc1	.	44.7µM*	.	?	.
Cc1cccc(-c2cccc(CN3CCC(NC(=O)c4ccccn4)CC3)c2)c1	.	?	.	?	i
CC(C)C[C@@H]1N[C@H](C(=O)NCc2ccccc2Cl)Cc2c[nH]c3cccc1c23	-20.4%[70.6 µM]	28.2µM*	i	31.6µM*	-7.7%[88.5 µM]
Cc1cc(C(=O)N(C)CC2CCCN(CCc3ccccc3F)C2)n[nH]1 (stereo not given)	3.3%	1.2%	i	0.1%	?
